For 17 compounds, Potency and outcome results are on record in PubChem BioAssay (NCATS).

Assay [1] in a line: NS1 protein of Zika virus - qHTS assay to identify small molecule inhibitors in human HEK 293 cells (AID 1347053). Further: nearly all actives have a fitted effect of over 55% in size. Further: potency means the concentration at half of the fitted maximal effect. The essentials:
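Inhibition of NS1 expression was scored in HEK 293 cells given compound 1 h ahead of MR766 virus (MOI = 0.5). Following 24 h at 37 C, two anti-NS1 antibodies generated a TR-FRET signal, scaled between uninfected and infected controls.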

The target in assay [2] is T1, Tyrosine-protein phosphatase non-receptor type substrate 1 (Homo sapiens) + Leukocyte surface antigen CD47 (Homo sapiens) (UniProt P78324+Q08722). Briefly: CD47-SIRPalpha protein protein interaction - LANCE assay qHTS validation (AID 1347057; active means well fitted curve in the direction sought with a large enough effect in the signal ratio, with a control signal flat, not every such curve was filed as active; the % refers to the signal ratio; further: series mostly up to about 38 µM). The method, boiled down: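 First, His-tagged CD47 and Eu-labelled anti-His antibody met the compound for 30 min; next, site-specifically biotinylated SIRPalpha was added for 30 min; finally streptavidin-APC was added before reading the TR-FRET ratio.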
T1 sequence (P78324 whole entry, looked up): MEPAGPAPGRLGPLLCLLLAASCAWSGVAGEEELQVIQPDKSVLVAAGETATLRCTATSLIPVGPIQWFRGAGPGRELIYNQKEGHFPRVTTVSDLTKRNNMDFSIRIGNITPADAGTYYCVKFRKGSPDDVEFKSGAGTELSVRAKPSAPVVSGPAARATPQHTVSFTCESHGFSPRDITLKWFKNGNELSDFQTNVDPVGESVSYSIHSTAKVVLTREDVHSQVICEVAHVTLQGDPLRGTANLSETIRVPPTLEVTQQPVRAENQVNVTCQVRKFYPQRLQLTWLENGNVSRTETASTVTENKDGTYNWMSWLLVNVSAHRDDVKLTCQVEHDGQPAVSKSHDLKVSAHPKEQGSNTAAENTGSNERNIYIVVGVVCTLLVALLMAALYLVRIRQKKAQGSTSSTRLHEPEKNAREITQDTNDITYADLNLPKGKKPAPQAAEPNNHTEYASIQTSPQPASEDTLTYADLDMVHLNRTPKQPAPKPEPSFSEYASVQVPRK
T1 sequence (Q08722 whole entry, looked up): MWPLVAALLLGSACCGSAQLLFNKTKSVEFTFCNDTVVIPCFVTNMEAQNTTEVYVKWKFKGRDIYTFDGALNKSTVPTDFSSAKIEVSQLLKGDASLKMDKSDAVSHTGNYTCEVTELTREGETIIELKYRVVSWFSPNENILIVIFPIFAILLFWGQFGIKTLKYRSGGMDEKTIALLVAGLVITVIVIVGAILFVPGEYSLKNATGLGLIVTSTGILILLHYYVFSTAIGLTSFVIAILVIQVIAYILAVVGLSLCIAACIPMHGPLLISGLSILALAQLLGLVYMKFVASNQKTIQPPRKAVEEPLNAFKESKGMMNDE
Background: Time-resolved FRET reads energy transfer from a long-lived donor to a nearby acceptor.

Assay [3] has as its target T1, Tyrosine-protein phosphatase non-receptor type substrate 1 (Homo sapiens) + Leukocyte surface antigen CD47 (Homo sapiens). The assay is described as follows: CD47-SIRPalpha protein protein interaction - HTRF assay qHTS validation (AID 1347058; active means well fitted curve in the direction sought with a large enough effect in the signal ratio, not every such curve was filed as active; the % refers to the signal ratio; further: series mostly up to about 38 µM). The essentials: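 TR-FRET read (Ch1/Ch2 ratio) of soluble extracellular CD47 and Avi-biotinylated SIRPalpha domains in PBS pH 7.4 with 0.05% IGEPAL; 7-point compound titration. Sequential 30 min room-temperature steps; non-biotinylated SIRPalpha as control inhibitor.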

The target is the same in assay [4]. The assay is described as follows: CD47-SIRPalpha protein protein interaction - Alpha assay qHTS validation (AID 1347059).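 Further: bead proximity luminescence from CD47 binding SIRPalpha after compound preincubation with SIRPalpha.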 Further: potency means the concentration at half of the fitted maximal effect. The method, boiled down:
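Soluble extracellular domains: Avi-tag biotinylated SIRPalpha (25 nM) preincubated 30 min RT with compound, then 6His-CD47 (12.5 nM) 30 min; Ni-NTA acceptor and streptavidin donor beads (10 ug/mL) 30 min, AlphaScreen read. PBS pH 7.4, 0.05% IGEPAL.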

The target of assay [5] is Parathyroid hormone/parathyroid hormone-related peptide receptor (Homo sapiens) (UniProt Q03431). Briefly: qHTS for PTHR1 Agonists: Optimization Screen against the NCGC LOPAC library (AID 1347079).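 Further: GloSensor cAMP luminescence in HEK-293 GP2 cells expressing human PTHR1 with IBMX.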 Further: potency means the concentration at half of the fitted maximal effect. The method, boiled down: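 Agonist readout: GloSensor cAMP luminescence, read after 15 min at room temperature. HEK-293-derived GP2 line carries PTHR1; compounds tested as a titration for 1 hr at 37C in presence of IBMX. M-PTH (1-15) served as control.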
Sequence of Parathyroid hormone/parathyroid hormone-related peptide receptor (Homo sapiens) (Q03431 whole entry, looked up): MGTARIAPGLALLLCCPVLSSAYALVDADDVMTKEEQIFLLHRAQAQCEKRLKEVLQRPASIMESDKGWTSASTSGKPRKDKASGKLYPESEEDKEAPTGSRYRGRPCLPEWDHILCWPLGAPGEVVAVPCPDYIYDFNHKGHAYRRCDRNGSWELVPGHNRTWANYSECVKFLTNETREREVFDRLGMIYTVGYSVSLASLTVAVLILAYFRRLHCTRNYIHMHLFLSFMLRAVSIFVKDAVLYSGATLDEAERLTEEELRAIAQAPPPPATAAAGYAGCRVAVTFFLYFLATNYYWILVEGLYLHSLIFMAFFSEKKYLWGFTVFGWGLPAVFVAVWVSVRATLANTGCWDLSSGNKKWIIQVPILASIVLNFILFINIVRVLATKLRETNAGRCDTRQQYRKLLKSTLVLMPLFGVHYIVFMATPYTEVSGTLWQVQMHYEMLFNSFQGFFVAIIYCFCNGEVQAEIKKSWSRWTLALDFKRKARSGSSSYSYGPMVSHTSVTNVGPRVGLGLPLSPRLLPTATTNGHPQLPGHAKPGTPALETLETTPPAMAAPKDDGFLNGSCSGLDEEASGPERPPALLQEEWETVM
(Quantitative high-throughput screening tests each substance at several concentrations.)

Assay [6] deals with N-terminal Xaa-Pro-Lys N-methyltransferase 1 (Homo sapiens) (UniProt Q9BV86). Briefly: qHTS Assay for Inhibitors of N-terminal methyltransferase 1 (NTMT1): LOPAC validation of the NTMT1 SAHH-coupled ThioGlo3 Assay (AID 1347143). Further: nearly all actives have a fitted effect of over 70% in size. Further: potency means the concentration at half of the fitted maximal effect. The method, boiled down: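 Fluorescence read-out (excitation 340nm, emission 450nm) of SAH-derived thiol, measured via SAHH coupling and ThioGlo3, taken immediately and after a 30 min room-temperature reaction, then normalized to the background read. Enzyme: NTMT1 at 125nM; cofactor SAM 100uM in the added reagent.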
Sequence of N-terminal Xaa-Pro-Lys N-methyltransferase 1 (Homo sapiens) (Q9BV86 whole entry, looked up): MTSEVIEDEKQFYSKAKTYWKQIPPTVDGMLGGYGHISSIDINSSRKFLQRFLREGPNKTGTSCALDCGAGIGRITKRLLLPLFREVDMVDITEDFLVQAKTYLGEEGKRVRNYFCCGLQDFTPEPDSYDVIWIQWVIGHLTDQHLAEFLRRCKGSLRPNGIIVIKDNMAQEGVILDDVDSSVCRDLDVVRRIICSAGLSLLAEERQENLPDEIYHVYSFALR

Assay [7] concerns Zika virus NS2B-NS3 protease (unlinked). The assay is described as follows: Optimization of GU AMC qHTS for Zika virus inhibitors: Unlinked NS2B-NS3 protease assay (AID 1347151). Further: nearly all actives have a fitted effect of over 80% in size. Further: potency means the concentration at half of the fitted maximal effect. The essentials: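 Percent inhibition is derived from the 15-min change in AMC fluorescence, normalized against no-inhibitor and no-enzyme controls, then fitted to a 4-parameter Hill curve. Aprotinin was the intraplate control.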

Records with an inconclusive call do not appear. The source made the active and inactive calls. Unless noted, the call rests on the fitted dose curve; in most records, active means well fitted curve in the direction sought with a large enough effect; inconclusive means small, poorly fitted or top-dose-only effect, or another doubt; inactive means no such curve, though single readings can be large; an effect the other way counts as inactive or inconclusive.

`[N-]=[N+]=Nc1ccc(C(=O)CSC[C@H](NC(=O)CC[C@H](N)C(=O)O)C(=O)NCC(=O)O)cc1`: the Potency entry in assay [1], in assay [2], in assay [4], in assay [5] and in assay [6] was “inactive” throughout. Also, the result in assay [3] was inactive. Besides, in assay [7], the Potency was 7.52 µM (active).

For `C[C@@H](NCCc1ccc(O)cc1)[C@@H](O)c1ccc(O)cc1`, the Potency entry in assay [1], in assay [2], in assay [4], in assay [6] and in assay [7] was “inactive” throughout. In assay [3], the result was inactive. Further, the Potency in assay [5] was 2.38 µM (active).

As for `O=C1Nc2ccc(I)cc2/C1=C/c1cc(Br)c(O)c(Br)c1`, the Potency result in assay [1], in assay [2] and in assay [5] was “inactive” in each case. Also, the result in assay [3] was inactive. Also, the Potency in assay [4] was 14.7 µM (active); in assay [6], 56.2 µM (active); in assay [7], 5.97 µM (active).

On to `S=C(S)N1CCCC1`, for which the results for the Potency in assay [1] and in assay [6] were 7.94 µM (active) and 20 µM (active), respectively. Further, the Potency result in assay [2], in assay [4], in assay [5] and in assay [7] was “inactive” each time. For the same compound, the result in assay [3] was inactive.

For the compound `Cc1nc2c(OCc3ccccc3)cccn2c1CC#N`, the Potency result in assay [1], in assay [2], in assay [4], in assay [5], in assay [6] and in assay [7] was “inactive” each time. Further, the result in assay [3] was inactive.

For the compound `N[C@H](C(=O)O)[C@H](O)C(=O)O`, the Potency result in assay [1], in assay [2], in assay [4], in assay [5], in assay [6] and in assay [7] was “inactive” each time. For the same compound, the result in assay [3] was inactive.

For the compound `O=C(O)c1cc(=O)cc(C(=O)O)[nH]1`, the Potency result in assay [1], in assay [2], in assay [4], in assay [5], in assay [6] and in assay [7] was “inactive” in each case. The result in assay [3] was inactive.

`O=C(O)CCC(=O)N1CCCC1C(=O)O` (stereo unspecified): the Potency result in assay [1], in assay [2], in assay [4], in assay [5], in assay [6] and in assay [7] was “inactive” throughout. Also, in assay [3], the outcome was inactive.

For the compound `N[C@@H](CS(=O)O)C(=O)O`, the Potency result in assay [1], in assay [2], in assay [4], in assay [5], in assay [6] and in assay [7] was “inactive” in each case. Further, in assay [3], the result was inactive.

Turning to `COc1ccccc1N1CCN(CCCCN2C(=O)c3ccccc3C2=O)CC1`, the Potency result in assay [1], in assay [2], in assay [4], in assay [5] and in assay [6] was “inactive” in each case. The result in assay [3] was inactive. Besides, the Potency in assay [7] was 23.8 µM (active).

As for `NOCC(=O)O`, the Potency result in assay [1], in assay [2], in assay [4], in assay [5], in assay [6] and in assay [7] was “inactive” throughout. Besides, the outcome in assay [3] was inactive.

In the case of `CC(C)NCC(O)COc1ccc(CC(N)=O)cc1` (stereo unspecified), the Potency entry in assay [1], in assay [2], in assay [4], in assay [6] and in assay [7] was “inactive” throughout. Also, the result in assay [3] was inactive.

Turning to `CCN(CC)CCOC(=O)c1cc(Cl)c(N)cc1OC`, the Potency entry in assay [1], in assay [2], in assay [4], in assay [5] and in assay [7] was “inactive” throughout. Moreover, in assay [3], the outcome was inactive.

As to `CNCCNS(=O)(=O)c1cccc2cnccc12`, the Potency result in assay [1], in assay [2] and in assay [5] was “inactive” throughout. In assay [3], the result was inactive.

Turning to `C=C1C[C@@]23CC[C@H]4[C@@](C)(CCC[C@@]4(C)C(=O)O)[C@@H]2CC[C@]1(O)C3`, the Potency entry in assay [1], in assay [2], in assay [5], in assay [6] and in assay [7] was “inactive” each time. Also, the result in assay [3] was inactive.

Turning to `CCC1(O)CC2CN(CCc3c([nH]c4ccccc34)[C@@](C(=O)OC)(c3cc4c(cc3OC)N(C=O)C3[C@]45CCN4CC=C[C@@](CC)([C@@H](OC(C)=O)[C@]3(O)C(=O)OC)[C@H]45)C2)C1` (stereo partly specified), the Potency result in assay [1], in assay [2], in assay [4], in assay [5] and in assay [7] was “inactive” in each case. For the same compound, the outcome in assay [3] was inactive.

Regarding `CN1C2CCC1CC(OC(c1ccccc1)c1ccccc1)C2` (stereo unspecified), the Potency entry in assay [1], in assay [2], in assay [4], in assay [5] and in assay [7] was “inactive” throughout. In addition, the result in assay [3] was inactive.
